Assay results reported in PubChem BioAssay (EPA / NIEHS).
Values joined by “and” are separate entries in the source; they are usually repeats but may differ in a detail not shown here. Equal values may be shown once. Active and inactive are the calls of the source. How the source made its calls: active means hit-call score of the fitted dose curve at least 0.9, where 1 is the maximum; inactive means score below 0.9.

Assay: CCTE_Shafer_MEA_dev_network_spike_duration_std: CCTE's Neural Network Formation Assay for Standard Deviation of Network Spike Duration, Shafer Lab (AID 2284052);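 further: hits are decreases in network spike duration SD versus DMSO vehicle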
Description: CCTE_Shafer_MEA_dev assay is conducted using Axion Biosystems 48 well microelectrode array (MEA) plates and Maestro recording system. Each well of the MEA plate contains a grid of 16 microelectrodes embedded in the culture surface. Electrically active cells, such as neurons, can be cultured over the electrodes, and electrical activity in these cells can be recorded extracellularly. The spontaneous firing of neurons is captured from each electrode on a microsecond timescale providing both temporally and spatially precise data. […] The CCTE_Shafer_MEA_dev assay uses primary cultures of rat cortical neurons. Recordings are made on days post-plating 5, 7, 9 and 12. As these cultures mature over time, neural networks develop functional activity and form cohesive networks in which electrical activity can be highly coordinated. CCTE_Shafer_MEA_dev_network_spike_duration_std is 1 of 19 assay components of the CCTE_Shafer_MEA_dev assay. It measures the standard deviation of the duration of network spikes (temporally-clustered groups of action potential firing across multiple electrodes) during a recording in a microelectrode array (MEA) using Axion Biosystems Maestro 768 channel amplifier with the AxIS adaptive spike detector. To collapse across multiple recordings made on days post-plating 5, 7, 9 and 12, the trapezoidal area-under-the-curve of the component is calculated.Data from the assay component CCTE_Shafer_MEA_dev_network_spike_duration_std was analyzed into 1 assay endpoint. This assay endpoint, CCTE_Shafer_MEA_dev_network_spike_duration_std, was analyzed in the negative analysis fitting direction relative to DMSO as the negative control and baseline of activity. Using a type of functional reporter, gain or loss-of-signal activity can be used to understand electrical activity.
On the day prior to culture, each well was coated thoroughly with 150 uL of 0.05% polyethyleneimine (PEI, Sigma Cat P3143) in 50 mM HEPES (Sigma Cat H7523) at a pH of 8. The plate was incubated at 37C for one hour. PEI was rinsed out with 500 uL of sterile water three times. Plates were stored at 4C until the day of culture. This culture was plated at a seeding density of 1.5 x 10^5 cells/well on a 48-well MEA plate, prepared as described above. Cells were administered via a 25 uL media/laminin ([…]; Sigma Cat L2020-1MG) drop directly onto the microelectrode array, as adding the cells with the laminin results in better attachment than pre-coating with laminin. After 2 hours, an additional 475 uL of cortical media was added and the cells returned to the incubator. Exposure starts at day 0 of plating and is continued over twelve days of network development until the experiment is terminated. Cells are fed with fresh medium on DIV 5 and 9, following the recordings on those days. The entire volume of media in the well is exchanged and any vehicle or compound treatment is renewed. Complete details are found in OP-NHEERL/ISTD/SBB/TJS/2015-03-r0 (available on request, email shafer.tim@epa.gov). Measurement of the electrical activity is non-invasive, and recordings can be made from the same plate over multiple different days of the culture. In cortical neurons, this allows for the measurement of extracellular action potentials over the period during which networks form in the MEA plate.

Row | Compound | outcome | AC50
1 | NC(=O)N1c2ccccc2C=Cc2ccccc21 | inactive | 
2 | CCN(CC)C(=S)SSC(=S)N(CC)CC |  | 100 nM (active) and 40.6 nM (active)
3 | c1ccc2c(c1)-c1cccc3c1c-2cc1ccccc13 | inactive | 
4 | C[C@]12C=CC(=O)C=C1CC[C@H]1[C@@H]3C[C@@H](O)[C@](O)(C(=O)CO)[C@@]3(C)C[C@H](O)[C@@]12F | inactive | 
5 | NNC(=O)c1ccncc1 | inactive | 
6 | COc1cc2c(c(OC)c1OC)-c1ccc(OC)c(=O)cc1[C@@H](NC(C)=O)CC2 |  | 3.22 nM (active)
7 | OC(Cn1cncn1)(Cn1cncn1)c1ccc(F)cc1F | inactive | 
8 | c1ccc2cc3ccccc3cc2c1 | inactive | 
9 | CCCC(CCC)C(=O)O | inactive | 
10 | Nc1ccn([C@@H]2O[C@H](CO)[C@@H](O)[C@@H]2O)c(=O)n1 |  | 65.6 nM (active) and 636 nM (active)
11 | FC(F)(F)C(F)(F)C(F)(F)C(F)(F)C(F)(F)C(F)(F)I | inactive | 
12 | FC(F)(F)COC(OCC(F)(F)F)OCC(F)(F)F | inactive | 
13 | CC[C@H](C)C(=O)O[C@H]1C[C@H](O)C=C2C=C[C@H](C)[C@H](CC[C@@H](O)C[C@@H](O)CC(=O)O)[C@H]21 | inactive | 
14 | O=C(Cl)C(F)(F)C(F)(F)C(F)(F)C(=O)Cl | inactive | 
15 | Cn1cc[nH]c1=S | inactive | 
16 | OCCC(F)(F)C(F)(F)C(F)(F)C(F)(F)F | inactive | 
17 | CCOc1ccc2[nH]cc(C(=O)NCc3ccccc3)c(=O)c2n1 | inactive | 
18 | OC(O)(C(F)C(O)(O)C(F)(F)F)C(F)(F)F | inactive | 
19 | NCC(F)(F)C(F)(F)C(F)(F)C(F)(F)F | inactive | 
